In ChEMBL document CHEMBL2218924, “A broad activity screen in support of a chemogenomic map for kinase signalling research and drug discovery” (Biochem J, 2013) one finds residual activity data, which are given here for seven compounds.

Assay [1] has as its target T1, Protein kinase C zeta type (Homo sapiens) (UniProt Q05513).
T1 sequence (whole entry): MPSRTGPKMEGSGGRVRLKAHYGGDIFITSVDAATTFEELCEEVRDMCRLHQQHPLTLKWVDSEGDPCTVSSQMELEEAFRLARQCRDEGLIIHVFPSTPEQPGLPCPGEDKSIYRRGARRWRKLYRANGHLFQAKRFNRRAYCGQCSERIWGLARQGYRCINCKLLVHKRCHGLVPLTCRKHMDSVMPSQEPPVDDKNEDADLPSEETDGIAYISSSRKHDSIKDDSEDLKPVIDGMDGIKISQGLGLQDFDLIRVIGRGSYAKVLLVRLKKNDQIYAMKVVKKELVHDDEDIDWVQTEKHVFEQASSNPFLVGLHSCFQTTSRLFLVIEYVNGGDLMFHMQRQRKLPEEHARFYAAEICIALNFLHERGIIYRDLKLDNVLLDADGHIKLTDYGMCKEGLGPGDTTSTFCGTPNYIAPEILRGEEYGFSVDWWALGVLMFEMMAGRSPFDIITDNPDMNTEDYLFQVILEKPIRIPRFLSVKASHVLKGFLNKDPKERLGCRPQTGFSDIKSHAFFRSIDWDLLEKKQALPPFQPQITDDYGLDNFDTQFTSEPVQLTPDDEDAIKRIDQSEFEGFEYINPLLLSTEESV
To be noted: at 1 µM.

In assay [2] the target is T2, Mitogen-activated protein kinase kinase kinase 5 (Homo sapiens) (UniProt Q99683).
T2 sequence (whole entry): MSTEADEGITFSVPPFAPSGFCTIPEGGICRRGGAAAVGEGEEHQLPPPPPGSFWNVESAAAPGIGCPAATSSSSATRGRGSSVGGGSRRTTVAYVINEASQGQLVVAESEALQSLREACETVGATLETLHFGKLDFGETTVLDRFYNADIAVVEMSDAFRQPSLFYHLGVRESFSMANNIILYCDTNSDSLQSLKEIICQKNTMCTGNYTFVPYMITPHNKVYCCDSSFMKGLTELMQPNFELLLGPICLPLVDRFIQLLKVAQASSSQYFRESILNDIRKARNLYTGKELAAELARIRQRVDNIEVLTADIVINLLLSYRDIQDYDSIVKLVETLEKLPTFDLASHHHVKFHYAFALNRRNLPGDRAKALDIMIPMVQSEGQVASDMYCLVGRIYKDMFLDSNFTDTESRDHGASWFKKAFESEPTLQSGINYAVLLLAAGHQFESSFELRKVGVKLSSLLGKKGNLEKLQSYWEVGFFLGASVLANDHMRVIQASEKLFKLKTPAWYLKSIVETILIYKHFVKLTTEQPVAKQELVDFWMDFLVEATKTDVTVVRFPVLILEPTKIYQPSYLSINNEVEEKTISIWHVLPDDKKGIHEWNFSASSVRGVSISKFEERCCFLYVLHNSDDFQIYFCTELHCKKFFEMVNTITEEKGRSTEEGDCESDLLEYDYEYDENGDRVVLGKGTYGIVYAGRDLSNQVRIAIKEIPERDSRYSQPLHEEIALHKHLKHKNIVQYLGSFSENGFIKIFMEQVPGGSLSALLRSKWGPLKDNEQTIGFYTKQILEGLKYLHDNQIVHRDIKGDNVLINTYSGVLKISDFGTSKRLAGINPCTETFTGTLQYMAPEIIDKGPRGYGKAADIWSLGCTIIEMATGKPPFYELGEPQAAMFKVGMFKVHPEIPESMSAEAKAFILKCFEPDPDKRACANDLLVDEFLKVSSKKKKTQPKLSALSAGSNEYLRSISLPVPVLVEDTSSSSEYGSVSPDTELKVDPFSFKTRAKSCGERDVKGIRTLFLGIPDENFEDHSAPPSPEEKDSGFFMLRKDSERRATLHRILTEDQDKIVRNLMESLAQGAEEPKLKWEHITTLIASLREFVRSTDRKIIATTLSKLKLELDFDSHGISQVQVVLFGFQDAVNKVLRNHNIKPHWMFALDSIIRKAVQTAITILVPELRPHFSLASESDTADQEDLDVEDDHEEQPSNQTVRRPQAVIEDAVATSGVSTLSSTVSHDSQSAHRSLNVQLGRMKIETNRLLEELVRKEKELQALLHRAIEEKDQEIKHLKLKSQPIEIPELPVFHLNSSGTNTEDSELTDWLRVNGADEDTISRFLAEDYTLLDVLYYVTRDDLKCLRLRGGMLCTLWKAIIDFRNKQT
The settings on record: at 10 µM.

Assay [3] addresses Tyrosine-protein kinase ABL1 (Homo sapiens) (UniProt P00519). The settings on record: at 1 µM.
Assay [4] has the same target. To be noted: at 10 µM.
Assay [5] deals with Tyrosine-protein kinase ABL2 (Homo sapiens) (UniProt P42684). The settings on record: at 1 µM.
The target is the same in assay [6]. The settings on record: at 10 µM.
For assay [7], the target named is T3, Aurora kinase A (Homo sapiens) (UniProt O14965).
T3 sequence (whole entry): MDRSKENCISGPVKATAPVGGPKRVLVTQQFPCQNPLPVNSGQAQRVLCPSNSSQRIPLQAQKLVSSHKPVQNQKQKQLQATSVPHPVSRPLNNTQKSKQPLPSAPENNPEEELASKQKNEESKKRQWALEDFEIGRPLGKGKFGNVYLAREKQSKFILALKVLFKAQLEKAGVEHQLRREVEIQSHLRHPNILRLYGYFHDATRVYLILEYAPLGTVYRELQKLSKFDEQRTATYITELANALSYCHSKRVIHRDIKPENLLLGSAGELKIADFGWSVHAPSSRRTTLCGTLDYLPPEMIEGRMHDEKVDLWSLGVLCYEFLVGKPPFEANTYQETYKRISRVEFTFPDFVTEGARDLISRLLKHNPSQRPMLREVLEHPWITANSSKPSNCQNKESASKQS
To be noted: at 1 µM.

Assay [8] deals with T3, Aurora kinase A (Homo sapiens). To be noted: at 10 µM.
For assay [9], the target named is Aurora kinase B (Homo sapiens) (UniProt Q96GD4). The settings on record: at 1 µM.
For assay [10] the target is unchanged. The settings on record: at 10 µM.
The target of assay [11] is T4, Aurora kinase C (Homo sapiens) (UniProt Q9UQB9).
T4 sequence (whole entry): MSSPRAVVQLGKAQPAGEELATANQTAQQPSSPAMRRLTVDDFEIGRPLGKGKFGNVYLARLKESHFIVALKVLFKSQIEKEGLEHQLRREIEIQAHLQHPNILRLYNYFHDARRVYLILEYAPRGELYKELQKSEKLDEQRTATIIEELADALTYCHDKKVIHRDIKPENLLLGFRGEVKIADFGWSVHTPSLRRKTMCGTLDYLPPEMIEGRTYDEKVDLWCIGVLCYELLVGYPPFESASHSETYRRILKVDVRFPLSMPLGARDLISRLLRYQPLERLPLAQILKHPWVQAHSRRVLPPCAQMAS
To be noted: at 1 µM.

For assay [12], the target named is T4, Aurora kinase C (Homo sapiens). The settings on record: at 10 µM.
Assay [13] addresses Tyrosine-protein kinase receptor UFO (Homo sapiens) (UniProt P30530). The settings on record: at 1 µM.
The target is the same in assay [14]. The settings on record: at 10 µM.
The target of assay [15] is Protein-tyrosine kinase 6 (Homo sapiens) (UniProt Q13882). To be noted: at 1 µM.
Assay [16] has the same target. To be noted: at 10 µM.
In assay [17] the target is Tyrosine-protein kinase BTK (Homo sapiens) (UniProt Q06187). The settings on record: at 1 µM.
For assay [18] the target is unchanged. The settings on record: at 10 µM.
For assay [19], the target named is Tyrosine-protein kinase Blk (Homo sapiens) (UniProt P51451). To be noted: at 1 µM.
For assay [20] the target is unchanged. To be noted: at 10 µM.

Tyrosine-protein kinase BTK (Homo sapiens), sequence (Q06187 whole entry): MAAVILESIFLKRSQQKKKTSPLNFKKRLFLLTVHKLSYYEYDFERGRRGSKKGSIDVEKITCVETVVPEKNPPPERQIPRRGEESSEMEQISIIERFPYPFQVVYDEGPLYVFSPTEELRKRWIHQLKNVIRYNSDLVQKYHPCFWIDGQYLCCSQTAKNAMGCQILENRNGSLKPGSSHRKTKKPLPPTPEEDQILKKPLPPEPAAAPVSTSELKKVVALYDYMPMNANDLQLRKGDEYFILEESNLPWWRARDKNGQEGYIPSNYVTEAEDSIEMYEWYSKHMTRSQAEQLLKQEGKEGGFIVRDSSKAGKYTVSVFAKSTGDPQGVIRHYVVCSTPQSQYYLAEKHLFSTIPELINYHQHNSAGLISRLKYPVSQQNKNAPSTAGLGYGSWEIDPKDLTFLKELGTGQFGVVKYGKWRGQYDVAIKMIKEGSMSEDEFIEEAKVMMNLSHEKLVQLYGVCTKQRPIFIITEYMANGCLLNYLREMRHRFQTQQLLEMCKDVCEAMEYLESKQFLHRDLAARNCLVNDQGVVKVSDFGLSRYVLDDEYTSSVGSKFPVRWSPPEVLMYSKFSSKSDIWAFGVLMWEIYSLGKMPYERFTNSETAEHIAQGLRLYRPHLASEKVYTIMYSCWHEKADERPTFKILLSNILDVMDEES
Tyrosine-protein kinase ABL2 (Homo sapiens), sequence (P42684 whole entry): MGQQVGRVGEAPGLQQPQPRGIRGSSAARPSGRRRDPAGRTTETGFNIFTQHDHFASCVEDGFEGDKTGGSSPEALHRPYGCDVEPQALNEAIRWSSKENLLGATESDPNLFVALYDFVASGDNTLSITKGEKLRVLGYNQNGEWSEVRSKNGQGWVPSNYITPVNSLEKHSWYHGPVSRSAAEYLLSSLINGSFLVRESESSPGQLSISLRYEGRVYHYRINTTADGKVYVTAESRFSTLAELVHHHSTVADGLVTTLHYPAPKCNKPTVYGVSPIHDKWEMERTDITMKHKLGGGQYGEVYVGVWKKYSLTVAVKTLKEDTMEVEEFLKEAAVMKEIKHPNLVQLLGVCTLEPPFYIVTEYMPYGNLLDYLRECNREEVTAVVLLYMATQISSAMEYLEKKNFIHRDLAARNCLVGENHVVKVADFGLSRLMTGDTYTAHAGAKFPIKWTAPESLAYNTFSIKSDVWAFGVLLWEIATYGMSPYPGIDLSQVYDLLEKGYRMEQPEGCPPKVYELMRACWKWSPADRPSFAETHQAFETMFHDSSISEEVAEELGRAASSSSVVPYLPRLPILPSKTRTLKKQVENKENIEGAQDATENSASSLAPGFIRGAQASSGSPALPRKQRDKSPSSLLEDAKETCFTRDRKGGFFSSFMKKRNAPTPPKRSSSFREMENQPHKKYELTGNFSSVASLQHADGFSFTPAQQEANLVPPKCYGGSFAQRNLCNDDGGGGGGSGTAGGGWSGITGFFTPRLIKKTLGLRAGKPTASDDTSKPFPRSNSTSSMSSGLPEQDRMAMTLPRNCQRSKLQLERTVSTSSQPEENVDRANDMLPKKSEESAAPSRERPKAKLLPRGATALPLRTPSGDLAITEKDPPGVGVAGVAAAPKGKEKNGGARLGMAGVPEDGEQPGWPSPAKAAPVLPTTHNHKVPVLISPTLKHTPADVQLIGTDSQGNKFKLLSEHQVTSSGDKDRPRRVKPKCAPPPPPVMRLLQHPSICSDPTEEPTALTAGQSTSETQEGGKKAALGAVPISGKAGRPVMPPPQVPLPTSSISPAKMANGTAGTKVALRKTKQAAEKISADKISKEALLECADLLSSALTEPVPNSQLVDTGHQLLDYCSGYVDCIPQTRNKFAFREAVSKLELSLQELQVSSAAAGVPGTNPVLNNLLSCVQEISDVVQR
Tyrosine-protein kinase receptor UFO (Homo sapiens), sequence (P30530 whole entry): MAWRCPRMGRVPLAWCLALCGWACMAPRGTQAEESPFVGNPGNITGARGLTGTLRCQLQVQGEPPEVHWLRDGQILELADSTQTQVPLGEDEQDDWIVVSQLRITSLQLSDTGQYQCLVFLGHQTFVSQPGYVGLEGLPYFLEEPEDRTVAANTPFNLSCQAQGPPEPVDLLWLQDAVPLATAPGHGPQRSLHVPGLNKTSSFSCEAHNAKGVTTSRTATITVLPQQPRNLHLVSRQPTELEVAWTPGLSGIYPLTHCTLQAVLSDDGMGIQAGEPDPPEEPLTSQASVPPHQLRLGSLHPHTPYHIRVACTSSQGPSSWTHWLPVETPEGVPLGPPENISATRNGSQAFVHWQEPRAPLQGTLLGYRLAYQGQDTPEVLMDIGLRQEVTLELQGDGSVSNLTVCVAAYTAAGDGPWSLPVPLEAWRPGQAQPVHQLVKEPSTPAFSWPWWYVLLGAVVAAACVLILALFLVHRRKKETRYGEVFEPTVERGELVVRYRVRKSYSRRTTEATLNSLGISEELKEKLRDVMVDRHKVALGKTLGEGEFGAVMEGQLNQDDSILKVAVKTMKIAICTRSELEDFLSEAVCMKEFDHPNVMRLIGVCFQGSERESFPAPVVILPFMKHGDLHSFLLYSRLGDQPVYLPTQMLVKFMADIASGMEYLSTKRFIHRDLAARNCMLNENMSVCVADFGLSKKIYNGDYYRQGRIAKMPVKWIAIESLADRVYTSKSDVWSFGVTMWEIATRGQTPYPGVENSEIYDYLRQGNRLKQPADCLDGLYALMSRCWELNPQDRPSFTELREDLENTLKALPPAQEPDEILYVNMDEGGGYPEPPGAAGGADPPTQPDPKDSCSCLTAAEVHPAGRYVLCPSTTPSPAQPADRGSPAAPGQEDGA
Tyrosine-protein kinase ABL1 (Homo sapiens), sequence (P00519 whole entry): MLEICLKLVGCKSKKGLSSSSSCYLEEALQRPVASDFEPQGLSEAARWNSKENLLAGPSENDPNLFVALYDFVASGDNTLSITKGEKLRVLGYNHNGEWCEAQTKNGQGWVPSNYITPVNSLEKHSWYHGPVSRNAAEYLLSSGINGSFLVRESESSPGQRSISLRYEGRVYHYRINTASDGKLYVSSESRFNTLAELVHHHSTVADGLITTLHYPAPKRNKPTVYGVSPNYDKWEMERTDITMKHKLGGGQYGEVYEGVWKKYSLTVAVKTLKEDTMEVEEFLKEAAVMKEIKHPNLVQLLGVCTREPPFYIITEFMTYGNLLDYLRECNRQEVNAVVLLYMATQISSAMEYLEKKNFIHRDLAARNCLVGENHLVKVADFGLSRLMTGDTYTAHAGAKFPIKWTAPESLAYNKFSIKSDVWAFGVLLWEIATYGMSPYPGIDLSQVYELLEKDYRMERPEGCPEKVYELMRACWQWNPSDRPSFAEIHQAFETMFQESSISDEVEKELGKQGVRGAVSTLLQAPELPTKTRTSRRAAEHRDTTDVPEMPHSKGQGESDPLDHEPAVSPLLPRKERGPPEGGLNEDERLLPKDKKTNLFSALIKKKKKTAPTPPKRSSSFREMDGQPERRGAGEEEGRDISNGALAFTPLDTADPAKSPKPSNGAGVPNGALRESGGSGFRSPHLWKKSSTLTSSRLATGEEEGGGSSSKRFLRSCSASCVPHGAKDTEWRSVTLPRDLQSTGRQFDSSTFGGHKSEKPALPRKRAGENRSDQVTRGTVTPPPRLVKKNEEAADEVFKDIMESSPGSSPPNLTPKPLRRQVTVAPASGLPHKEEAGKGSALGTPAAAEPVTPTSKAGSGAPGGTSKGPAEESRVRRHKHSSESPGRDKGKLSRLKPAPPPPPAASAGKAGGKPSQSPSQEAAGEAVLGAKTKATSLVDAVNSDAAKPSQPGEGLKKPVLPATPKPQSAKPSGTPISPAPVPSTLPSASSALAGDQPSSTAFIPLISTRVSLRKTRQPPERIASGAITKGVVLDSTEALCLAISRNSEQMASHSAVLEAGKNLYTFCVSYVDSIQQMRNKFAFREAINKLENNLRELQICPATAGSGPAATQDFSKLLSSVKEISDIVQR
Tyrosine-protein kinase Blk (Homo sapiens), sequence (P51451 2-505 limits assumed): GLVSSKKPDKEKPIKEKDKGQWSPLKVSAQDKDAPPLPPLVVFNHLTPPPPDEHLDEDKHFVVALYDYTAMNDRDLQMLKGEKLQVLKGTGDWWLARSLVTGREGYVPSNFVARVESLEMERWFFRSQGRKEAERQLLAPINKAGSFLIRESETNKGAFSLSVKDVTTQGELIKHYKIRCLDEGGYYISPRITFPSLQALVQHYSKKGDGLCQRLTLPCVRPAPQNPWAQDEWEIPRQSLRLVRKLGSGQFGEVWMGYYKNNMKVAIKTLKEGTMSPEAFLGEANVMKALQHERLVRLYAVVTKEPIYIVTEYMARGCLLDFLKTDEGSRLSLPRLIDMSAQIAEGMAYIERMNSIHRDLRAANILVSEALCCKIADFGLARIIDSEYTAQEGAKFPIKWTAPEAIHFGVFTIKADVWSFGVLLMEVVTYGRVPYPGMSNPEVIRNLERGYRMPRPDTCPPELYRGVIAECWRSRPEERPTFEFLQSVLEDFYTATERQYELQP
Aurora kinase B (Homo sapiens), sequence (Q96GD4 whole entry): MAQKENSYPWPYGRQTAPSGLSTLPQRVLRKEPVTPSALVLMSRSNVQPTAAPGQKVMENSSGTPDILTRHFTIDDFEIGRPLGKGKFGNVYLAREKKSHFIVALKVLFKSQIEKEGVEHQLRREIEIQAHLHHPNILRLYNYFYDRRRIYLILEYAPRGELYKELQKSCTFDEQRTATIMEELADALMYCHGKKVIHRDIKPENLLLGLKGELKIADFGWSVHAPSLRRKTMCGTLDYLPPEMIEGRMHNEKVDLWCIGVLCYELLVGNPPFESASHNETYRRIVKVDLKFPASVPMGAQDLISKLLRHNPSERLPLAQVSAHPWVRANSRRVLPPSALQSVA

Turning to `Oc1ccc(-c2nc(-c3ccc(F)cc3)c(-c3ccncc3)[nH]2)cc1`, the residual activity in [1] was 113% (inactive); in assay [2], 80%; in assay [3], 98%; in assay [4] it was 95%; in assay [5], 78%; in assay [6], 41%. The residual activity in assay [7] is 105%; in assay [8], 89%; in assay [9] it was 69%; in [10], 58%; in assay [11], 113%; in assay [12], 95%. In addition, the residual activity was determined as 121% in [13]; 83% in assay [14]; 49% in assay [15]; 5% in [16]; 108% in [17]; 77% in assay [18]. The figures for the residual activity in assay [19] and in [20] were 109% and 44%, respectively.

In the case of `COc1ccc(C(=O)Nc2sc3c(c2C(N)=O)CCCC3)cc1OC`, the residual activity was 96% (inactive) in assay [1]; 109% in assay [2]; 87% in [3]; 86% in assay [4]; 126% in [5]; 101% in [6]. The residual activity came out at 93% in assay [7]; 96% in assay [8]; 69% in [9]; 46% in assay [10]; 97% in assay [11]; 76% in [12]. Moreover, the residual activity in [13] stood at 76%; in [14] it was 76%; in assay [15], 108%; in assay [16], 114%; in [17], 84%; in [18], 118%. The residual activity came out at 109% in assay [19] and 94% in assay [20].

For `O=C1c2ccccc2-[n+]2ccc3c([nH]c4ccccc43)c21`, the residual activity in assay [1] was 98% (inactive); in assay [2] it was 92%; in assay [3], 102%; in assay [4], 102%; in assay [5], 111%; in assay [6], 87%. The residual activity in [7] amounted to 101%; in assay [8], 89%; in [9], 93%; in assay [10] it was 52%; in assay [11], 83%; in assay [12] it was 72%. Further, the residual activity in assay [13] worked out at 73%; in assay [14] it was 62%; in assay [15], 97%; in assay [16], 80%; in [17], 94%; in [18], 87%. In addition, the residual activity in assay [19] was found to be 95%; in assay [20], 76%.

For the compound `CC(C)n1cnc2c(NCc3ccccc3)nc(NCCCO)nc21`, the residual activity was 98% (inactive) in assay [1]; 102% in [2]; 96% in assay [3]; 81% in assay [4]; 93% in assay [5]; 89% in assay [6]. For the same compound, the residual activity turned out to be 109% in assay [7]; 114% in assay [8]; 99% in assay [9]; 85% in assay [10]; 95% in [11]; 89% in assay [12]. In addition, the residual activity in assay [13] was determined as 105%; in [14], 75%; in [15], 89%; in assay [16], 82%; in assay [17] it was 93%; in [18] it was 94%. Further, the residual activity in assay [19] is 78%; in [20] it was 71%.

For `O=c1cc(-c2cccc3c2Sc2ccccc2S3)oc(N2CCOCC2)c1`, the residual activity is 107% (inactive) in assay [1]; 98% in assay [2]; 99% in assay [3]; 89% in [4]; 97% in [5]; 90% in assay [6]. For the same compound, the residual activity in [7] is 101%; in [8] it was 120%; in [9] it was 105%; in [10] it was 92%; in assay [11], 102%; in assay [12], 92%. Also, the residual activity is 102% in [13]; 86% in [14]; 109% in assay [15]; 96% in [16]; 87% in assay [17]; 80% in assay [18]. The results for the residual activity in [19] and in assay [20] were 101% and 76%, respectively.

With `Cc1ccc(S(=O)(=O)/C=C/C#N)cc1`, the residual activity is 102% (inactive) in [1]; 115% in assay [2]; 104% in assay [3]; 97% in assay [4]; 91% in assay [5]; 97% in [6]. The residual activity is 118% in assay [7]; 103% in assay [8]; 105% in assay [9]; 88% in assay [10]; 93% in assay [11]; 90% in assay [12]. For the same compound, the residual activity in [13] came out at 107%; in assay [14], 94%; in assay [15], 107%; in assay [16] it was 106%; in [17] it was 98%; in [18], 96%. Also, the residual activity in assay [19] is 108%; in [20], 117%.

As to `O=C1NC(=O)/C(=C\c2ccc3nccnc3c2)S1`, the residual activity in [1] was 104% (inactive); in assay [2] it was 80%; in [3] it was 100%; in assay [4], 81%; in assay [5], 89%; in [6], 86%. The residual activity in assay [7] stood at 94%; in assay [8], 46%; in assay [9], 71%; in [10] it was 39%; in assay [11], 106%; in assay [12] it was 59%. For the same compound, the residual activity was determined as 75% in [13]; 54% in [14]; 99% in assay [15]; 103% in [16]; 99% in [17]; 93% in [18]. In addition, the residual activity was determined as 114% in [19] and 79% in assay [20].
